SMILES strings stand for the structures. Records with an inconclusive call do not appear. Unmarked numbers belong to inactive results. The call rests on the fitted dose curve.

This assay in a line: qHTS for inhibitors of Rabies Virus screened against the NCATS CANVASS Library (AID 1347402). Further: 0% is about no effect. Conditions: Rabies virus infection cell assay; series mostly up to 45.9 µM; activity change, negative = inhibition: at the top concentration. On the technique in general: Quantitative high-throughput screening tests each substance at several concentrations.
Take `C[C@@]12CCC[C@@](C)(C(=O)O)[C@H]1C[C@@H](O)[C@@]13C[C@@H](CC[C@@H]21)[C@](C)(O)C3`: the “activity change, negative = inhibition” value was 14.1%.
For `O=Cc1ccc2n1C[C@@]1(C[C@H](O)[C@H](O)CO1)OC2` the value was 10.3%; for `C=CC(C)(C)C(=O)[C@@H](C)[C@@H]1CC[C@](C)(C=C)O1`, 6.22%.
For `CO[C@H]1/C=C/CC[C@@H](S[C@@H]2O[C@H](CO)[C@@H](O)[C@H](O)[C@H]2O)CC(=O)O[C@@H](/C(C)=C/[C@H](C)C(=O)CCCC2CC(=O)NC(=O)C2)[C@@H](C)[C@@H]1O` the value was -23.8% [at 0.021 µM]; for `CO[C@@H]1[C@H](O)[C@@H](C)O[C@@H](OC[C@H]2/C=C/C=C/C(=O)C(C)C[C@H](C)C(O[C@@H]3O[C@H](C)CC4(OC(=O)O[C@@H]4C)C3O)[C@@H](C)/C=C/C(=O)OC2C)[C@@H]1OC` (stereo not given in full), -9.7%.

For the origin of these results see PubChem BioAssay (NCATS).
